Laboratory results as given in PubChem BioAssay AID603 (National Center for Advancing Translational Sciences (NCATS), 2007).
Out of some 71,000 compounds screened, about 180 (0.25%) were called active. What follows is part of a selection rich in actives, with near analogues and random picks from the rest. A number with no mark means an inactive call. Calls follow the shape of the dose curve; as a rule, active = well fitted curve in the direction sought with a large enough effect; inconclusive = small, poorly fitted or top-dose-only effect; inactive = flat fitted curve, though single readings scatter.

system: DNA polymerase III holoenzyme (E. coli); assay: qHTS Assay for Inhibitors of DNA Polymerase III Holoenzyme System; conditions: reconstituted DNA polymerase III holoenzyme replication, biochemical; series mostly up to 57.1 µM; activity change, negative = inhibition: at the top concentration
Experimental: NIH Molecular Libraries Screening Centers Network [MLSCN]
NIH Chemical Genomics Center [NCGC]
Assay Provider: Charles McHenry, University of Colorado
E. coli DNA polymerase III holoenzyme complex was assayed for DNA production by fluorescent detection of the double-stranded DNA product with PicoGreen dye. The holoenzyme complex was reconstituted from the following purified protein components: DNA Polymerase III, beta subunit processivity factor, SSB single-stranded DNA binding protein, and Primase. Single-stranded, circular M13Gori was used as a substrate with dNTPs and NTPs also supplied to the substrate reagent. Compounds from the NCGC collection were incubated with the holoenzyme mixture for 15 min at room temperature to allow binding to occur, and then the reaction was started by the addition of substrate. After 30 min incubation at room temperature, PicoGreen solution containing EDTA was added to stop the reaction and to visualize the double-stranded DNA produced. Reaction progress was measured in a ViewLux CCD imager in fluorescence intensity mode by using 480 nm excitation and 540 nm emission filter set.
NCGC Assay Protocol Summary:
Buffer. 50 mM Hepes-KOH, pH 7.5, 5 % Glycerol, 0.02% NP40, 30 mM potassium;
glutamate, 1.5 mM Magnesium Acetate, 16 uM TCEP.
Buffer in columns 3 and 4 as negative control (no enzyme).
Substrate solution: 5 uM each dATP, dGTP, dCTP and TTP, 50 uM each GTP, CTP, UTP and 200 uM ATP, 1.4 nM M13gori (final concentrations).
Enzyme: 154 nM SSB, 2 nM Primase, 1 nM Beta, 0.35 nM Pol III (final concentrations).
PicoGreen/EDTA: 10 mM Tris-HCl, 10 mM EDTA, 5 uM PicoGreen (final concentrations).
Control titration: ChemBridge 5805060 (from 10 mM, then 1:2, in duplicate) was pin-transferred to upper half of column 2.
Three uL of holoenzyme mixture were dispensed to 1536-well Greiner black solid bottom plates. Compounds and controls (23 nL) were transferred via Kalypsys PinTool. The plates were incubated for 15 min at room temperature, and then 1 uL of substrate solution was added to start the reaction. After room temperature incubation for 35 minutes, 1 uL of PicoGreen solution was added to each well and the plates were read 480 nm excitation and 540 nm emission using ViewLux (Perkin-Elmer) High-throughput CCD imager and fluorescence protocol settings.
Keywords: NIH Roadmap, MLSCN, MLI, MLSMR, qHTS, NCGC, DNA Polymerase III, DNAPol3, DNAPoly3, DNA replication targets
% is scaled to controls: 0 for no effect and ±100 for the full control effect.

SMILES	activity change, negative = inhibition	Potency
CCCn1c(C)nc2c(NCCCCN(CC)CC)nc(C)nc21	-1.5%	–
N#Cc1c(N)sc2c1CCN(C(=O)OCc1ccccc1)C2	-0.3%	–
CC[N+](C)(CC)CCC[n+]1c(-c2ccccc2)c2cc(N)ccc2c2ccc(N)cc21	–	2 µM (active)
CC(=O)O[C@]1(C(C)=O)CC[C@@H]2[C@@H]3C=C(C)C4=CC(=O)CC[C@@]4(C)[C@H]3CC[C@]21C	1% [at 25.6 µM]	–
COC(=O)c1ccccc1NC(=O)C1CCN(S(=O)(=O)c2cc(OC)ccc2OC)CC1	-4.8%	–
NCCNCC1CCNCC1	-9.7% [at 11.4 µM]	–
CCN1CCCC1CNC(=O)c1cc2c(=O)n(C)c3ccccc3c2n1C (configuration not stated)	–	25.1 µM (active)
COc1ccccc1CNc1ncnc2ccc(-c3c(C)noc3C)cc12	-1.2%	–
CC1Cc2nc(SCC(=O)Nc3ccccc3F)n(C)c(=O)c2S1 (configuration not stated)	-4.2%	–
c1ccc(Nc2n[nH]nc2-c2ccccc2)cc1	-5.3%	–
COc1ccc(N)c(OC)c1	2.6%	–
COCCCNC(=O)c1ccc(CNS(=O)(=O)c2ccc(NC(C)=O)cc2)cc1	-6.1%	–
Cc1c(NC(=O)C(C)OC(=O)c2cc3c4ccccc4n(C)c3s2)c(=O)n(-c2ccccc2)n1C (configuration not stated)	-9%	–
Oc1ccc(O)c2c(O)cccc12	–	15.8 µM (active)
Cc1cc(C)cc(N(CC(=O)NCC2CCCO2)S(=O)(=O)c2c(C)noc2C)c1 (configuration not stated)	1.2%	–
O=c1[nH]c(=O)c2nc3ccccc3nc2[nH]1	-12.6%	–
CCOC(=O)CC1C(=O)NCCN1C(=O)COc1ccc(Br)cc1C (configuration not stated)	-2.6%	–
COc1cccc2sc(Nc3nc(C)c(C(C)=O)s3)nc12	-4.5%	–
COCCn1c(=O)c(CCc2ccccc2)nc2cncnc21	-7.4%	–
c1ccc2nc(C3=NCCN3)cnc2c1	-3.7%	–
Cc1cccc(N2CCN(C(=O)c3cc4c(=O)[nH]c5ccccc5c4n3C)CC2)c1C	-6.2%	–
c1ccc(CSCCc2ccncc2)cc1	-2.4% [at 11.4 µM]	–
Cc1cccc(C(=O)O)c1	7.4%	–

SMILES	activity change, negative = inhibition	Potency
COCCn1nnnc1C(c1ccccc1Cl)N1CCN(c2ccccc2OC)CC1 (configuration not stated)	-7.9%	–
N#Cc1ccccc1-c1ccc2ncnc(NCc3cccnc3)c2c1	-7.4%	–
COC(=O)[C@H](C)[C@H]1C[C@]1(C)[C@H](NC(=O)OCc1ccccc1)c1ccccc1	-3.5%	–
O=C(C1CCCO1)N1CCC(c2nc3ccccc3[nH]2)CC1 (configuration not stated)	-5.1%	–
O=C(CSc1nc(-c2ccco2)cc(C(F)(F)F)n1)N1CCc2ccccc2C1	4.6%	–
COc1ccc(-n2c(=O)c(-c3cn(C)c4ccccc34)nc3cnc(OC)nc32)cc1	-4%	–
COc1ccc(CCNC(=O)CCn2c(=O)oc3ccccc32)cc1OC	-6.6%	–
COc1ccc(CNc2ncnc3ccc(-c4cccnc4)cc23)c(OC)c1	17.7%	–
COc1ccccc1CCn1c(=O)c(-c2cn(C)c3ccccc23)nc2cncnc21	-6.9%	–
COc1ccc(NC(=O)N2CC3(CCN(C(=O)c4cccn4C)CC3)C2)cc1	8.4%	–
C/C=C/C=C/C(=O)O	-6.6%	–
CCC1Oc2ccc(Cl)cc2N(CC(=O)O)C1=O (configuration not stated)	-1.1%	–
COc1ccc(Cn2cccc(NC(=O)Nc3ccc(C#N)cc3)c2=O)cc1	-2.6%	–
CC(=O)Oc1ccccc1C(=O)Nc1ncc([N+](=O)[O-])s1	-1.5%	–
COc1ccc(S(=O)(=O)Nc2ccc3c(c2)OCO3)cc1Cl	-1.3%	–
N#Cc1c(NC(=O)CSc2nc3ccccc3c(=O)n2Cc2ccco2)sc2c1CCCC2	-1.2%	–
CC(C)NC(=O)CCCn1c(=S)[nH]c2cc3c(cc2c1=O)OCO3	-4.2%	–
c1ccc2c(Nc3ccncc3)nc(-c3ccoc3)nc2c1	-6.1%	–
COc1cccc(Cn2c(=O)c(-c3cc(F)cc(F)c3)nc3cnc(OC)nc32)c1	-8.3%	–
CN1C(=O)CC(N2CCN(c3ccccn3)CC2)C1=O (configuration not stated)	4.6%	–
COC(=O)[C@@]1(Cc2ccc(F)cc2)[C@@H]2[C@@H](CC(=O)[C@H]2CC(=O)C(=O)N2CCCC2)CN1C(=O)c1ccccc1	-11.1%	–
O=C(c1ccc(O)cc1)c1ccc(C(=O)O)c(C(=O)O)c1	-2.9%	–
COC(=O)[C@@]1(Cc2ccc(F)cc2)[C@H]2c3cc(C(=O)N4CCCC4)n(Cc4ccc(OC(F)(F)F)cc4)c3C[C@H]2CN1C(=O)c1ccccc1	-9.3%	–

SMILES	activity change, negative = inhibition	Potency
COc1ccc(OC)c(C(=O)c2ccc(C(=O)O)cc2)c1	1.1%	–
CC(C)(C)[Si](OCC[C@@H]1C[C@@]1(C)[C@@H](NP(=O)(c1ccccc1)c1ccccc1)c1ccccc1)(c1ccccc1)c1ccccc1	2.2%	–
COc1ccc(NC(=O)N2CC3(CCN(C(C)=O)CC3)C2)cc1	-2.4%	–
CCC(C)(C)n1nnnc1C(c1cccs1)N1CCN(c2nc3ccccc3s2)CC1 (configuration not stated)	-3.1%	–
CCn1c(CSc2ncccn2)nnc1SCC(=O)N1c2ccccc2CC1C (configuration not stated)	-3.1%	–
Cc1noc(C)c1-c1nccc(N2CCOCC2)n1	-4.8%	–
CCCn1c(-c2ccc(F)cc2)nc2c(NCC3CCCN3CC)nc(C)nc21 (configuration not stated)	-1.2%	–
CC1(C)S[C@@H]2[C@@H](NC(=O)[C@@H](N)c3ccccc3)C(=O)N2[C@H]1C(=O)O	-5.3%	–
COCCNc1nc(-n2nc(C)cc2C)nc2sc3c(c12)CCCC3	-2.3%	–
N#Cc1cccc(-c2ccc3ncnc(NCc4cccs4)c3c2)c1	-0.5%	–
COc1ccc(N2C(=O)c3cccc4cccc(c34)C2=O)nn1	-4.7%	–
CCOC(=O)N1CCN(C(=O)COc2ccc(Br)cc2)CC1	0.2% [at 11.4 µM]	–
CC1CCCC(C)N1CCCNC(=O)c1cc2c(=O)n(C)c3ccccc3c2n1C (configuration not stated)	-10.1%	–
FC(F)(F)c1ccccc1-c1nc(-n2ccnc2)c2ccccc2n1	-4.4%	–
O=C(OCC(COC(=O)c1ccccc1)(COC(=O)c1ccccc1)COC(=O)c1ccccc1)c1ccccc1	0.5%	–
O=C(O)C1=CCCN(CCON=C(c2ccccc2)c2ccccc2)C1	inactive	–
COc1cccc(NC(=O)Cn2cnc3sc(C)c(S(=O)(=O)N4CCN(C)CC4)c3c2=O)c1	-5.3%	–
O=C1CC(c2ccccc2)C(=O)N1c1cccc(O)c1 (configuration not stated)	-3.8%	–
C=CCOC(=O)c1ccccc1C(=O)OCC=C	8.7%	–
O=C(NCc1ccccn1)c1ccc2nc(-c3ccco3)c(-c3ccco3)nc2c1	–	3.98 µM (active)
COc1ccc(CC(=O)n2nc(-c3cccnc3)nc2N)cc1	-4.3%	–
